Assay outcomes from PubChem BioAssay.
Only some compounds are listed: those with a hit (about 2.3% of all), similar ones and a draw of the others.
UBC13 inh = blocks human UBC13 polyubiquitin chain formation; TR-FRET; inhibition, % at 20 µM; 330,000 tested, 0.47% active; in the data active = inhibition above about 45%, passing the limit was not always enough
Target sequence (P61088 whole entry, looked up): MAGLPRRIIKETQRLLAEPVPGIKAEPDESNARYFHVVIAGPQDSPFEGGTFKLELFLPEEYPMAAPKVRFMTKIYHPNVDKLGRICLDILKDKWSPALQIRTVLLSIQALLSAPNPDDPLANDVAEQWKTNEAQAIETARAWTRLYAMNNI
MEKK3 PB1 HTS = MEKK3-MEK5 PB1 interaction, increase or decrease | Q99759 | bead-based flow cytometry, Alexa488-MEK5 binding to MEKK3; actives lie on both sides; 0 = blocked by unlabeled MEK5, 100 = vehicle | binding response (% of control), % at 10 µM | 290,000 tested, 1.4% active;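 active = binding response more than 3 SD above or below the average of its plate-row segment, actives on both sides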;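 note: Alexa488 bead fluorescence after subtracting the streptavidin-only scavenger bead signal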
MEKK2wt PB1 HTS = raises or lowers MEK5 binding to wildtype human MEKK2 PB1 domain; Q9Y2U5; bead flow cytometry, Alexa488-MEK5 binding to MEKK2 WT; actives lie on both sides; binding response (% of control), % at 10 µM; 290,000 tested, 1.1% active; AID 1531; in the data active = binding response below about 67% or above about 130%
MEKK2mut PB1 HTS = signal of MEK5 binding to mutant human MEKK2 PB1 domain. bead flow cytometry, Alexa488-MEK5 binding to MEKK2 mutant. percent response, % at 10 µM. 290,000 tested, 0.35% active; in the data active = percent response above about 24%, passing the limit was not always enough
Numbers without * were called inactive; . = no result shown; [ ] = another dose, or the depositor's remark.

SMILES	UBC13 inh	MEKK3 PB1 HTS	MEKK2wt PB1 HTS	MEKK2mut PB1 HTS
Cc1nc(N)sc1-c1csc(NCc2ccccc2)n1	-10	106	105	4
N=c1n(CCN2CCCC2)c2ccccc2n1CC(O)c1ccc(Cl)c(Cl)c1 (configuration not stated)	24	104	152*	4
O=[N+]([O-])c1ccc(/C=C2\CCC(C3=CCCC3)=C2N2CCOCC2)cc1	-33	101	1.0*	2
Cc1onc(C(=O)Nc2ccccc2C(F)(F)F)c1[N+](=O)[O-]	-3	1.0*[inhibitor]	0.0*[inhibitor]	-21
CCN(CC)c1ccc(/C=N/N=C(N)N)c(O)c1	-5	93	.	113*
O=C(NNC(=O)c1cc(Cl)ccc1[N+](=O)[O-])c1csc(N2CCOCC2)n1	-6	.	.	.
COc1ccc(NC(=O)C2CC(=O)N=C(N)S2)cc1 (configuration not stated)	-8	98	-11*	2
COC(=O)CCC(=O)OC1(C)C(=O)C2=CN(CC3CC3)C(c3ccc(OC)cc3)=CC2=C(Br)C1=O (configuration not stated)	-87	93	-10*	-8
CN(Cc1cccnc1)C(=O)CCCc1c[nH]c2ccccc12	4	104	135*	26*
O=C(NCCCN1CCCCCC1)c1cc2c(=O)oc3ccccc3c2s1	36	106	136*	23
OCC1(Cc2cccc(C(F)(F)F)c2)CCN(Cc2cc(F)cc(F)c2)CC1	3	93	114	2
COc1cc2c(cc1OC)C(Cc1ccc(O)c(Oc3ccc(C[C@H]4c5cc(OC)c(OC)cc5CCN4C)cc3)c1)N(C)CC2 (some centres not stated)	26	.	.	.
OC(COc1ccc(CNCCc2ccc(C(F)(F)F)cc2)cc1)CN1CCCCC1 (configuration not stated)	29	107	150*	2
COc1ccc(CNc2nc(-c3cccnc3)nn2C(=O)CC(C)C)cc1	12	102	107	5
COc1ccc(NC(=O)COC(=O)Cc2coc3cc(OC)ccc23)c(OC)c1	-2	.	.	.
C#CCOCCOCCOCCNc1nc(N2CCOCC2)nc(N2CCN(C(=O)CCCCCCCCCCNC(=O)[C@@H](CCC(=O)O)n3cc(CCCCCN)nn3)CC2)n1	7	.	.	.
Cc1cc(C)cc(NC(=O)Nc2ccc(-n3ccc(C(F)(F)F)n3)cc2)c1	2	71	97	-35
O=C(Nc1nccs1)c1ccc(Br)s1	7	99	97	2
CC(=O)c1ccc(N2CCN(C(=O)c3ccc(NC(=O)C4CCCO4)cc3)CC2)cc1 (configuration not stated)	6	81*[inhibitor]	87	-5
O=C(Nc1cccc(-n2cccn2)c1)C1CCCN(Cc2cc3ccccc3[nH]2)C1 (configuration not stated)	6	104	139*	24*
O=C(CSc1nnnn1C1CC1)N1CCN(c2ccccc2F)CC1	3	.	.	.
CCN1CCN(c2cc(N3CCN(C(=O)c4ccco4)CC3)c3c4c(onc24)-c2ccccc2C3=O)CC1	-152	78*[inhibitor]	86	-1
COc1ccc(CN2CCSCC2)c(C)c1C	-8	100	102	1
CCN(CC)c1ccc(N=Cc2c(C)[nH]c3ccccc23)cc1	-40	75*[inhibitor]	99	-1
CC(CCc1ccccc1)NC(=O)CC(C)c1ccccc1 (configuration not stated)	-2	105	104	1
SMILES	UBC13 inh	MEKK3 PB1 HTS	MEKK2wt PB1 HTS	MEKK2mut PB1 HTS
Cc1cc(C)c(O)c(N)c1	.	103	99	-7
Cc1c(C)n(C)c2ccc(C(=O)NCCCN(C)C3CCCCC3)cc12	8	101	145*	12
O=C(NC1CCCCC1)N(C1=NCCCCC1)c1ccc(Br)cc1	2	106	15*	4
Cc1ccc(C(=O)N2CCSC2=S)cc1	3	105	-10*	4
CC(C)CC1(C)NC(=O)N(CC(=O)Nc2ccc3c(c2)CCC3)C1=O (configuration not stated)	3	103	95	0
c1ccc2c(c1)nc(Nc1ccc(N3CCCCC3)cc1)c1nncn12	9	99	-4.0*	2
O=C(NN1C(=O)C2C3c4ccccc4C(c4ccccc43)C2C1=O)c1ccccc1 (configuration not stated)	-12	127	109	1
COc1ccc(CN(CC(=O)NCc2ccc(F)cc2)C(=O)c2ccco2)cc1	-4	103	101	0
CCOC(=O)CCCCC(=O)c1[nH]c(=O)[nH]c1CSc1nnc2c3ccccc3n(C(C)C)c2n1	-2	131*	108	0
CCOc1ccccc1N1Cc2cc(C)c(C)cc2C1	-24	96	92	4
CC(=O)N(C)c1ccc(NC(=S)NC(=O)/C=C/c2ccco2)cc1	-18	96	97	-12
COc1cccc(O)c1CN1CCC(C(=O)Nc2ccc(Oc3cccnc3)cc2)CC1	0	101	114	11
Cc1cccc(-c2sc(Nc3ccccc3)n[n+]2-c2ccc(F)cc2)c1	-3	105	105	9
CCNc1nc(-c2cc(C)n(Cc3ccco3)c2C)cs1	-8	79	-21*	-29
CCCN(CCC)c1cc(Cl)nc(N)n1	11	120	104	-2
Cc1ccc(NC(=O)c2ccco2)c(NC(=O)c2ccccc2)c1	-8	0.0*[inhibitor]	-12*[inhibitor]	-26
O=C(Nc1ccccc1C(=O)NCCCN1CCOCC1)c1ccc(F)cc1	2	1.0*[inhibitor]	-2.0*[inhibitor]	-13
CC(=O)N1N=C(c2ccc(NS(C)(=O)=O)cc2)CC1c1ccc2nccnc2c1 (configuration not stated)	-14	104	97	-7
O=C(Cn1c(=O)cnc2ccccc21)N1CCN(S(=O)(=O)c2ccccc2Br)CC1	-2	.	.	.
